In the supplement of paper PMC3334620:
The full ranking holds about 33,000 sequences; the median of “E-score (-0.5 to 0.5)” is about -8e-05, and the highest 2% start at about 0.23. This is one part of a sample in which the highest values are shown more often than they occur.

These sequences were tested against T1, Nrg2 (UniProt P38082) (assay: PBM E-score (8-mer binding enrichment) (E-score (-0.5 to 0.5)); higher = stronger / more preferred TF binding). Conditions: protein concentration: 100 nM; construct: GST-full length.
T1 sequence: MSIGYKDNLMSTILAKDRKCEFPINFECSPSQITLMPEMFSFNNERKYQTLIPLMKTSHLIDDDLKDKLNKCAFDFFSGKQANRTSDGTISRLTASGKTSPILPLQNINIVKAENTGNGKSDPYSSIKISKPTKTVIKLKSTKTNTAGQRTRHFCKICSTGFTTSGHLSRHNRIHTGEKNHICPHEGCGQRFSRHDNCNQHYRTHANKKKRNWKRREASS
Method: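 Universal 'all 10-mer' protein binding microarrays (Agilent AMADID 015681) probed with GST-tagged S. cerevisiae TFs (full-length or DBD) made by in vitro transcription/translation (PURExpress), about 100-200 nM. Bound TF was detected with fluorescent anti-GST. Each ungapped 8-mer (which stands for itself and its reverse complement) is scored by the PBM enrichment score (E-score), a modified Wilcoxon-Mann-Whitney statistic from -0.5 to +0.5, computed with the Universal PBM Analysis Suite. Scale: above 0.35 generally sequence-specific binding.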

Going from CCACCAGA to CCCGGAGA, the “PBM E-score” value falls from 0.0154 to -0.138.

Going from TGATAGCA to TGAGGACA, the “PBM E-score” value falls from 0.14 to 0.0644.

Going from ACTCTTTA to GAGTAGGC, the “PBM E-score” value falls from -0.0446 to -0.0622.

Going from AATACTGC to ACAGCTGC, the “PBM E-score” value falls from 0.068 to -0.0727.

First: CTTACTAA
Second: CAGGCCTG
The “PBM E-score” value of the first is lower: 0.0213 for the first, 0.115 for the second.

Going from AGGGTACC to AGGGTACT, the “PBM E-score” value rises from 0.0534 to 0.255.

Compared with AGGGTACA, GGTCTACA is lower in “PBM E-score” value: 0.181 for the first, -0.0592 for the second.

First: CAAACCAC
Second: CTACGTTC
The “PBM E-score” value of the first is higher: -0.00637 for the first, -0.178 for the second.

Going from ACGGAACA to CCGGAACA, the “PBM E-score” value falls from 0.0339 to -0.0209.

Compared with TCGGAACA, CGGCCATA is lower in “PBM E-score” value: 0.313 for the first, -0.123 for the second.

Compared with AGGTTTCC, TCCGTGCA is higher in “PBM E-score” value: -0.0376 for the first, 0.134 for the second.

Compared with CGAACGGC, CATGGCCA is lower in “PBM E-score” value: -0.0328 for the first, -0.042 for the second.

Compared with CATGGCCC, CATGGCCG is higher in “PBM E-score” value: -0.066 for the first, 0.258 for the second.

Going from AGTCAGTC to CCTAATCG, the “PBM E-score” value rises from -0.127 to 0.16.

Going from ACTAATCG to ACTAATCT, the “PBM E-score” value falls from 0.278 to 0.00502.

Compared with GGACCACC, ACTCCAGC is lower in “PBM E-score” value: 0.0365 for the first, -0.0193 for the second.

Going from ATTTTCGC to GATTTCGC, the “PBM E-score” value rises from 0.131 to 0.281.

Compared with GATTTCGA, CATTTCGC is higher in “PBM E-score” value: 0.00717 for the first, 0.184 for the second.

Going from AATTTCGA to AATTTCGC, the “PBM E-score” value rises from 0.0453 to 0.244.

First: GTAGTCTA
Second: AACACTAT
The “PBM E-score” value of the first is lower: -0.118 for the first, 0.252 for the second.

Going from AACAATAC to GACAAAAA, the “PBM E-score” value falls from 0.202 to 0.0692.

First: AACACTAG
Second: AACAATAA
The “PBM E-score” value of the first is lower: 0.152 for the first, 0.26 for the second.

Going from ACCAATAT to AACACTAC, the “PBM E-score” value falls from 0.213 to 0.0505.

First: GACAAGAC
Second: AACAATAG
The “PBM E-score” value of the first is higher: 0.154 for the first, -0.124 for the second.

Going from GACAAAAC to AGCAATAT, the “PBM E-score” value falls from 0.274 to 0.0474.

Compared with AACAATAT, AGTGAATC is lower in “PBM E-score” value: 0.266 for the first, 0.0226 for the second.

First: ATTTGCTC
Second: GCCGAGGC
The “PBM E-score” value of the first is lower: 0.156 for the first, 0.177 for the second.

Compared with CATTAAGA, ACTGGCCT is higher in “PBM E-score” value: -0.214 for the first, -0.0393 for the second.

First: CCGGAGCC
Second: AACAATCG
The “PBM E-score” value of the first is lower: -0.189 for the first, -0.0412 for the second.

Going from CACAATAC to AACAATCC, the “PBM E-score” value rises from 0.173 to 0.241.

Compared with AGTAATAC, GACAATAA is higher in “PBM E-score” value: -0.0266 for the first, 0.218 for the second.

Compared with CGTAATAG, AATAATAT is higher in “PBM E-score” value: -0.00104 for the first, 0.283 for the second.

Going from AATAATAA to AATAATAG, the “PBM E-score” value falls from 0.0987 to 0.0626.

Compared with AACAATCT, GACAATAC is higher in “PBM E-score” value: 0.0946 for the first, 0.232 for the second.

Compared with AGTAATAG, TCTCTTAA is lower in “PBM E-score” value: 0.247 for the first, 0.123 for the second.

Compared with AGGTTCAG, ACCCTTCT is lower in “PBM E-score” value: 0.0524 for the first, -0.104 for the second.

Compared with GCCTGGTA, ATAGGTTA is lower in “PBM E-score” value: 0.0618 for the first, -0.00463 for the second.

First: AGCAATAC
Second: CGCAATAA
The “PBM E-score” value of the first is lower: 0.12 for the first, 0.211 for the second.

Compared with CGCAATAC, GATACACC is lower in “PBM E-score” value: 0.231 for the first, 0.0324 for the second.

Compared with CTGTCGAC, AAATCGAG is higher in “PBM E-score” value: -0.0435 for the first, 0.0129 for the second.

First: CAATCGAC
Second: AAATCGAC
The “PBM E-score” value of the first is lower: -0.102 for the first, 0.237 for the second.

First: AAATCGAA
Second: ATGTCGAA
The “PBM E-score” value of the first is lower: 0.111 for the first, 0.147 for the second.

Compared with TAATCGAA, ATGTCGAC is higher in “PBM E-score” value: 0.176 for the first, 0.254 for the second.

Compared with ATATCGAC, CAATCGAA is higher in “PBM E-score” value: 0.255 for the first, 0.258 for the second.

Going from CTATCGAC to GTATCGAC, the “PBM E-score” value rises from -0.166 to 0.123.

Compared with CGCCGGAC, CCCTGTCC is lower in “PBM E-score” value: 0.0155 for the first, 0.0104 for the second.

First: CTTGAAGC
Second: CAACGGTG
The “PBM E-score” value of the first is higher: -0.0505 for the first, -0.187 for the second.
